Data from PMC7862700, “An all-to-all approach to the identification of sequence-specific readers for epigenetic DNA modifications on cytosine”.

Experiments:
Test in all cases: DAPPL (digital affinity profiling via proximity ligation, sequencing); 10 mM Tris-HCl pH 7.5, 50 mM NaCl, 1 mM DTT, 4% glycerol, room temperature, 30 min; GST-TFs on glutathione beads, 16-mer random dsDNA library, 0.1% formaldehyde crosslink after washing; high values mean tight binding
Settings in all cases: protein: recombinant; tags: N-terminal GST; dsDNA, one strand shown
FLI1 = target: T1, FLI1 (Homo sapiens, UniProt Q01543 1-452)
T1 sequence: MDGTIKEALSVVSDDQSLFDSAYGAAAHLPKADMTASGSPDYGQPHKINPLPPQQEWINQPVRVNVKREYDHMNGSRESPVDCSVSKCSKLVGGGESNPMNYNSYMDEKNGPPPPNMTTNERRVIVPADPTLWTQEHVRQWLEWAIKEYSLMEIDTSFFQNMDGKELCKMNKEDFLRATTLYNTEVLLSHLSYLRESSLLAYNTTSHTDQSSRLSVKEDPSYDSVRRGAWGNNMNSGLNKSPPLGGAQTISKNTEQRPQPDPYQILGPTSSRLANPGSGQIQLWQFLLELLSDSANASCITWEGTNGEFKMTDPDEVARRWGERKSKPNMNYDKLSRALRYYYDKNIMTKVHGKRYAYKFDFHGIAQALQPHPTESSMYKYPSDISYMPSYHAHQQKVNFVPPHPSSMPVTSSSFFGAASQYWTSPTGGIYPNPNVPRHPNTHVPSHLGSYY
How it was run: (§1)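 After expression in yeast as GST fusions, human transcription factors were bound to glutathione beads, DNA-barcoded and mixed with a tag-only sample. The pools were incubated with 200 nmole of a 16-mer random double-stranded DNA library in Tris/NaCl/DTT/glycerol buffer (30 min, room temperature), washed and crosslinked with 0.1% formaldehyde. Proximity ligation with BsaI/T4 ligase ran for 1 h at 37 °C, before PCR amplification and sequencing on an Illumina NextSeq500. Binding signal is a hexamer's read frequency for a factor divided by its frequency for the tag-only sample.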

ELK1 = target: T2, ELK1 (Homo sapiens, UniProt P19419 1-428)
T2 sequence: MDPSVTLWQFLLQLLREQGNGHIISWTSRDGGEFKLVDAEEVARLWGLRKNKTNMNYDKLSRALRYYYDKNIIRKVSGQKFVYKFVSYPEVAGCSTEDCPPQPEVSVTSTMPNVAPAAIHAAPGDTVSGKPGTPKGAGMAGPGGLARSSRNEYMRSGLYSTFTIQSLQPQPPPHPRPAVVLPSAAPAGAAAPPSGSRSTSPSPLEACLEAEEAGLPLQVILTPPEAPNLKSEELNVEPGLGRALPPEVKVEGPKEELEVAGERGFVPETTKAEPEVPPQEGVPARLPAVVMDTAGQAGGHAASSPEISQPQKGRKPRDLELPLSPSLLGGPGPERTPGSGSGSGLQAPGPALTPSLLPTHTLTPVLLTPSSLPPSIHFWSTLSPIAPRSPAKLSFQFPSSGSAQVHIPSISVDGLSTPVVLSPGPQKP
How it was run: as §1

GABPA = target: T3, GABPA (Homo sapiens, UniProt Q06546 1-454)
T3 sequence: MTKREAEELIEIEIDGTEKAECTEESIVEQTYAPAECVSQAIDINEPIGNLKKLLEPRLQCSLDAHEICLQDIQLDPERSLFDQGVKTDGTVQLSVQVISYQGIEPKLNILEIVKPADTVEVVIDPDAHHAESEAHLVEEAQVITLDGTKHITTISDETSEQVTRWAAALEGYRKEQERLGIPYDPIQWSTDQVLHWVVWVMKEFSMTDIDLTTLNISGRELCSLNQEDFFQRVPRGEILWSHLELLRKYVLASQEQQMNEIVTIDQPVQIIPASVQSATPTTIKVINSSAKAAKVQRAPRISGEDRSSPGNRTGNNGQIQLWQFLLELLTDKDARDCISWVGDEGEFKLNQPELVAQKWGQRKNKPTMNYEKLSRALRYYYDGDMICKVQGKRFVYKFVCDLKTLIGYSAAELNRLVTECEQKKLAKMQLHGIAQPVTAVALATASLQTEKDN
How it was run: as §1

ERG = target: T4, ERG (Homo sapiens, UniProt P11308 1-479)
T4 sequence: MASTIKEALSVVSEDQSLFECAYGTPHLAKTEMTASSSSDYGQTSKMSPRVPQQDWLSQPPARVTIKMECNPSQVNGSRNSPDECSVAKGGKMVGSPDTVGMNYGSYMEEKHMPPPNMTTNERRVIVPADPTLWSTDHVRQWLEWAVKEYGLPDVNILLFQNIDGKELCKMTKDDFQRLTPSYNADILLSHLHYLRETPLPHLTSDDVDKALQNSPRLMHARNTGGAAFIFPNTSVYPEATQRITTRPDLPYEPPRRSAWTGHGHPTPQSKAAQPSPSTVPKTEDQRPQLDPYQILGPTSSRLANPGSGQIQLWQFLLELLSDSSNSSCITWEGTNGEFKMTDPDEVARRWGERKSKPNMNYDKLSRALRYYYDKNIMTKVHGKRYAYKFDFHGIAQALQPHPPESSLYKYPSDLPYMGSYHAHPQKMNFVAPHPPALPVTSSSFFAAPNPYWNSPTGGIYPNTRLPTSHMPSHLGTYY
How it was run: as §1

ELF1 = ELF1 (Homo sapiens, UniProt P32519 1-619)
Chain of ELF1 (P32519 whole entry): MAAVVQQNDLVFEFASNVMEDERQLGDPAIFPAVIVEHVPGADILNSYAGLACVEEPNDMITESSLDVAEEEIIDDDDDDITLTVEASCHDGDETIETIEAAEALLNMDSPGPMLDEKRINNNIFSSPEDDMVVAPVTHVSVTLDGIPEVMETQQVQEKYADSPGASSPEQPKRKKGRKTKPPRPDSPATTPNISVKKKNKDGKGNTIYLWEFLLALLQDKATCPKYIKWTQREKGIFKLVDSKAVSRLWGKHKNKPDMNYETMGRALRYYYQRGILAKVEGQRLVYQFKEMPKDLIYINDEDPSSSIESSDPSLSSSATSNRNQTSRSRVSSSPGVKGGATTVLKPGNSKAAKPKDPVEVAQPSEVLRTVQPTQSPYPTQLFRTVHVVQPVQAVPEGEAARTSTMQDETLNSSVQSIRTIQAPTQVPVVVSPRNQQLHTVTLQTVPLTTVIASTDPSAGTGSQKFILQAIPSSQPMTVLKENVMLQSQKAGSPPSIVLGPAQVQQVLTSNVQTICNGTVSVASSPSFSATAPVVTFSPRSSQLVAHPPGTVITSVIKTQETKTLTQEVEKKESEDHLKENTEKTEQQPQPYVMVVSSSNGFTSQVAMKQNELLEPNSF
How it was run: as §1

EHF = target: T5, EHF (Homo sapiens, UniProt Q9NZC4 1-300)
T5 sequence: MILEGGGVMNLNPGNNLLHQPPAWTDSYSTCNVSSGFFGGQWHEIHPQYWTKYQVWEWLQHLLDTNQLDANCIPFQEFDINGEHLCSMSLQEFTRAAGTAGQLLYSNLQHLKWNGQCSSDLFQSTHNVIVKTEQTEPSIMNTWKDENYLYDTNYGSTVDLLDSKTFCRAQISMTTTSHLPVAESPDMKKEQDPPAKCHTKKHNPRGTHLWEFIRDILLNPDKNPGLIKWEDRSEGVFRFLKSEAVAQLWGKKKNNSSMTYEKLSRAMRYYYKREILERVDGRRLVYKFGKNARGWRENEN
How it was run: as §1

SPI1 = SPI1 (Homo sapiens, UniProt P17947 1-270)
How it was run: as §1

SPIB = SPIB (Homo sapiens, UniProt Q01892 1-262)
Chain of SPIB (Q01892 whole entry): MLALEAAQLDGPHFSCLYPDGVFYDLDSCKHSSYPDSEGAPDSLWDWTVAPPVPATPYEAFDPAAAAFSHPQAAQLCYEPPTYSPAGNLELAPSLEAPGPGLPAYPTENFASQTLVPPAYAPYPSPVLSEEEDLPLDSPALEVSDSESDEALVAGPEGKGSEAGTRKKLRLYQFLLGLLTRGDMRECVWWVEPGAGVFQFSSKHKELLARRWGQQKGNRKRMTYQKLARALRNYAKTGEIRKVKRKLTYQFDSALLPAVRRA
How it was run: as §1

ELK3 = target: T6, ELK3 (Homo sapiens, UniProt P41970 1-407)
T6 sequence: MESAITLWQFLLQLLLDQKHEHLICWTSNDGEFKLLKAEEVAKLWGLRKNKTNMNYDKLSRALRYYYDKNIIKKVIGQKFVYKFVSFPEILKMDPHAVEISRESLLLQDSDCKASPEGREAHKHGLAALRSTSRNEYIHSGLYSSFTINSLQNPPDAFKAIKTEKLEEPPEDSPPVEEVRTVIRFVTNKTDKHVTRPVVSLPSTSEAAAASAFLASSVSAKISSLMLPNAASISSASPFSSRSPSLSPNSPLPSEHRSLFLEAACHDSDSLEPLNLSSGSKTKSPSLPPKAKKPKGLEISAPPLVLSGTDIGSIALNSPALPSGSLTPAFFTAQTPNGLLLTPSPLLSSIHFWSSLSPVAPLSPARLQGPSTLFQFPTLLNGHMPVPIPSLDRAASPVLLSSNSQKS
How it was run: as §1

| Sequence | binding signal (FLI1) | binding signal (ELK1) | binding signal (GABPA) | binding signal (ERG) | binding signal (ELF1) | binding signal (EHF) | binding signal (SPI1) | binding signal (SPIB) | binding signal (ELK3) |
| --- | --- | --- | --- | --- | --- | --- | --- | --- | --- |
| ATATGG | 1.13 fold enrichment (6-mer frequency, TF over GST control) | 1.31 fold enrichment (6-mer frequency, TF over GST control) | 1.28 fold enrichment (6-mer frequency, TF over GST control) | 1.36 fold enrichment (6-mer frequency, TF over GST control) | 1.26 fold enrichment (6-mer frequency, TF over GST control) | 1.27 fold enrichment (6-mer frequency, TF over GST control) | 1.17 fold enrichment (6-mer frequency, TF over GST control) | 1.24 fold enrichment (6-mer frequency, TF over GST control) | 1.25 fold enrichment (6-mer frequency, TF over GST control) |
| GTTCCG | 1.81 fold enrichment (6-mer frequency, TF over GST control) | 2.02 fold enrichment (6-mer frequency, TF over GST control) | 1.64 fold enrichment (6-mer frequency, TF over GST control) | 1.95 fold enrichment (6-mer frequency, TF over GST control) | 1.78 fold enrichment (6-mer frequency, TF over GST control) | 2.05 fold enrichment (6-mer frequency, TF over GST control) | 2.19 fold enrichment (6-mer frequency, TF over GST control) | 2.15 fold enrichment (6-mer frequency, TF over GST control) | 1.71 fold enrichment (6-mer frequency, TF over GST control) |
| CGTCAA | 1.2 fold enrichment (6-mer frequency, TF over GST control) | 1.15 fold enrichment (6-mer frequency, TF over GST control) | 1.19 fold enrichment (6-mer frequency, TF over GST control) | 1.11 fold enrichment (6-mer frequency, TF over GST control) | 1.11 fold enrichment (6-mer frequency, TF over GST control) | 1.12 fold enrichment (6-mer frequency, TF over GST control) | 1.01 fold enrichment (6-mer frequency, TF over GST control) | 1.27 fold enrichment (6-mer frequency, TF over GST control) | 1.06 fold enrichment (6-mer frequency, TF over GST control) |
| AGCTCA | 1.07 fold enrichment (6-mer frequency, TF over GST control) | 1.1 fold enrichment (6-mer frequency, TF over GST control) | 1.15 fold enrichment (6-mer frequency, TF over GST control) | 1.08 fold enrichment (6-mer frequency, TF over GST control) | 1.2 fold enrichment (6-mer frequency, TF over GST control) | 1.21 fold enrichment (6-mer frequency, TF over GST control) | 1.06 fold enrichment (6-mer frequency, TF over GST control) | 1.17 fold enrichment (6-mer frequency, TF over GST control) | 1.12 fold enrichment (6-mer frequency, TF over GST control) |
| AGTTAA | 1.02 fold enrichment (6-mer frequency, TF over GST control) | 1.09 fold enrichment (6-mer frequency, TF over GST control) | 1.05 fold enrichment (6-mer frequency, TF over GST control) | 1.12 fold enrichment (6-mer frequency, TF over GST control) | 1.01 fold enrichment (6-mer frequency, TF over GST control) | 1.08 fold enrichment (6-mer frequency, TF over GST control) | 1.13 fold enrichment (6-mer frequency, TF over GST control) | 1.08 fold enrichment (6-mer frequency, TF over GST control) | 1.04 fold enrichment (6-mer frequency, TF over GST control) |
| CCGGCC | 1.27 fold enrichment (6-mer frequency, TF over GST control) | 1.27 fold enrichment (6-mer frequency, TF over GST control) | 1.13 fold enrichment (6-mer frequency, TF over GST control) | 1.18 fold enrichment (6-mer frequency, TF over GST control) | 1.16 fold enrichment (6-mer frequency, TF over GST control) | 1.1 fold enrichment (6-mer frequency, TF over GST control) | 1.04 fold enrichment (6-mer frequency, TF over GST control) | 1.18 fold enrichment (6-mer frequency, TF over GST control) | 1.33 fold enrichment (6-mer frequency, TF over GST control) |
| TGCACC | 1.12 fold enrichment (6-mer frequency, TF over GST control) | 1.16 fold enrichment (6-mer frequency, TF over GST control) | 1.25 fold enrichment (6-mer frequency, TF over GST control) | 1.09 fold enrichment (6-mer frequency, TF over GST control) | 1.2 fold enrichment (6-mer frequency, TF over GST control) | 1.25 fold enrichment (6-mer frequency, TF over GST control) | 1.16 fold enrichment (6-mer frequency, TF over GST control) | 1.15 fold enrichment (6-mer frequency, TF over GST control) | 1.16 fold enrichment (6-mer frequency, TF over GST control) |
| AGAAGC | 1.11 fold enrichment (6-mer frequency, TF over GST control) | 1.15 fold enrichment (6-mer frequency, TF over GST control) | 1.12 fold enrichment (6-mer frequency, TF over GST control) | 1.16 fold enrichment (6-mer frequency, TF over GST control) | 1.08 fold enrichment (6-mer frequency, TF over GST control) | 1.21 fold enrichment (6-mer frequency, TF over GST control) | 1.22 fold enrichment (6-mer frequency, TF over GST control) | 1.15 fold enrichment (6-mer frequency, TF over GST control) | 1.1 fold enrichment (6-mer frequency, TF over GST control) |
